# Test results reported in the supplement of paper PMC7801607.
# How the values were obtained:
# CHO = assay: % viability of CHO cells (MTT); higher = less toxic; details: 48 h
# In short: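 Percent viability of CHO cells, relative to untreated cells, was read colorimetrically by tetrazolium (MTT) assay. Cells were seeded at 10^6 cells/well and treated for 48 h with compound at 2 or 20 µM in fresh medium.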
# HepG2-A16-CD81 = assay: % inhibition of HepG2 viability (CellTiter-Glo); higher = more toxic; details: 5 µM;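 further: HepG2-A16-CD81 hepatoma cells plated as in the liver-stage assay but without sporozoites, with DMSO wells as negative and 25 µM puromycin as positive control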
# [1] = tested on: Plasmodium falciparum NF54 stage IV/V gametocytes; assay: % inhibition of gametocyte viability (PrestoBlue); higher = more inhibition; details: 48 h
# In short: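 Stage IV/V NF54 gametocytes were exposed to compound at 1 or 5 µM for 48 h at 37 °C under stationary, hypoxic conditions, then read by PrestoBlue fluorescence at 612 nm. The percent inhibition of gametocyte viability was normalised to vehicle and kill controls from one run.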
# [2] = tested on: Plasmodium falciparum NF54 asexual blood stage; assay: % inhibition of asexual blood stage proliferation (pLDH); higher = more inhibition; details: 72 h
# In short: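 Ring-stage cultures of Plasmodium falciparum NF54 at 1% haematocrit and 2% parasitaemia were treated with compound at 2 or 20 µM in 96-well plates and kept for 72 h at 37 °C under 4% CO2, 3% O2 and 93% N2. Parasite survival was measured by the parasite lactate dehydrogenase assay, read colorimetrically at 620 nm. Percent inhibition of asexual proliferation was calculated relative to control wells, and the screen was carried out on two separate occasions.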
# [3] = tested on: Plasmodium falciparum NF54 stage IV/V gametocytes; assay: % inhibition of gametocyte viability (ATP bioluminescence); higher = more inhibition; details: 24 h
# In short: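 Stage IV/V NF54 gametocytes were enriched on density gradients and seeded at 30,000 per well in 96-well plates with compound at 1 or 5 µM. Plates were incubated for 24 h at 37 °C. ATP was measured with the Promega BacTiter Glo bioluminescence system. Percent inhibition of gametocyte viability was normalised to DMSO and kill controls from a single run.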
# [4] = tested on: Plasmodium falciparum NF54 stage IV/V gametocytes; assay: % inhibition of gametocyte viability (luciferase reporter); higher = more inhibition; details: 48 h
# In short: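 Percent inhibition came from luminescence and was normalised to controls in a single run. Gametocytes (stage IV/V, NF54-Pfs16-GFP-Luc line, 2% gametocytaemia, 2% haematocrit) were treated with compound at 1 or 5 µM and incubated for 48 h at 37 °C without agitation under hypoxia. Readings used 30 µL lysate with 30 µL Promega luciferin substrate on a GloMax-Multi+ reader, integrating for 10 s.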
SMILES,% viability of CHO cells (CHO; 2 µM) [%],% viability of CHO cells (CHO; 20 µM) [%],% inhibition of HepG2 viability (HepG2-A16-CD81) [%],% inhibition of gametocyte viability ([1]; 1 µM) [%],% inhibition of gametocyte viability ([1]; 5 µM) [%],% inhibition of asexual blood stage proliferation ([2]; 2 µM) [%],% inhibition of asexual blood stage proliferation ([2]; 20 µM) [%],% inhibition of gametocyte viability ([3]; 1 µM) [%],% inhibition of gametocyte viability ([3]; 5 µM) [%],% inhibition of gametocyte viability ([4]; 1 µM) [%],% inhibition of gametocyte viability ([4]; 5 µM) [%]
CC[C@H]1OC(=O)[C@H](C)[C@@H](O[C@H]2C[C@@](C)(OC)[C@@H](O)[C@H](C)O2)[C@H](C)[C@@H](O[C@@H]2O[C@H](C)C[C@H](N(C)C)[C@H]2O)[C@](C)(O)C[C@@H](C)C(=O)[C@H](C)[C@@H](O)[C@]1(C)O,90.8,55.1,3.5,21,21,-1.14,14.1,< 0,< 0,< 0,< 0
COC(=O)Nc1nc2cc(Sc3ccccc3)ccc2[nH]1,103,101,32.9,< 0,11.8,-7.16,5.37,3.38,< 0,< 0,< 0
Cc1c(OCC(F)(F)F)ccnc1CS(=O)c1nc2ccccc2[nH]1 (stereo not given),87.1,96.9,1.82,14.1,15.8,71.5,95.5,< 0,< 0,< 0,< 0
Cc1onc(-c2ccccc2)c1-c1ccc(S(N)(=O)=O)cc1,120,106,-1.58,12.1,41.6,48.8,77.5,1.41,< 0,0.106,< 0
COc1ccc(COc2cc3oc(=O)c4cc(C(C)O)ccc4c3cc2OC)cc1 (stereo not given),81.5,74.4,6.8,11,11.6,35.7,80.4,6.77,< 0,< 0,< 0
O=C1C=C(c2ccccc2)S(=O)(=O)c2ccccc21,91.6,81.8,-4.77,53.4,76,-2.86,54.4,13.8,83.4,16,85.4
C[C@H](Cn1cnc2c(N)ncnc21)OCP(=O)(O)O,89.8,99.9,-1.34,10.5,17.7,-36.5,46.2,5.56,< 0,9.2,< 0
CCCCc1ccc(-c2cc(C(=O)O)cc(-c3ccc(Cl)cc3)n2)cc1,93.4,108,14.4,9.55,12.3,43,102,< 0,< 0,0.176,8.67
Cc1nc(Nc2ccc(F)cc2)nc(N2CCc3ccccc3C2C)c1C (stereo not given),103,69.7,8.08,2.28,4.43,49.6,73.1,< 0,43.7,< 0,< 0
Cc1c(N)cccc1Cn1ccc(OCCc2cccs2)cc1=O,240,54.9,5.54,< 0,< 0,6.4,22.2,0.516,< 0,< 0,< 0
CCOC(=O)N1CCN(c2ccc(Cl)cc2)CC1,90.5,83.4,-3.4,17.5,< 0,6.16,24.1,< 0,< 0,< 0,8.21
C[C@@H](NC(=O)c1cccc(-c2c[nH]c(-c3cc4ccccc4cn3)n2)c1)c1ccc(F)cc1,91.9,101,-1.52,9.05,8.49,21.8,72.3,28.5,83.2,0.447,1.09
O=C(Nc1ccc(Cl)c(C(F)(F)F)c1)C(CCCl)C(=O)Nc1ccc(Cl)c(C(F)(F)F)c1,84,93.6,5.66,< 0,< 0,19.9,27.7,< 0,< 0,< 0,< 0
C=C(C)n1c(=O)n(Cc2ccccc2C)c2ccccc21,110,56.8,3.81,4.81,0.864,16.6,48.2,< 0,< 0,< 0,< 0
COc1ccc(C)cc1NC(=O)c1ccc(S(=O)(=O)N2CCCCC2)cc1,128,156,6.14,0.335,3.85,1.42,32.8,< 0,< 0,< 0,< 0
O=C(N[C@H](Cc1cccc2ccccc12)C(=O)NCCc1c[nH]cn1)C1Cc2ccccc2C1,95.1,97.8,0.483,2.53,32.6,23,81.3,2.29,1.33,< 0,2.07
Cc1ccn2c(C(=O)NCc3ccccc3)c(C)nc2c1,276,53.7,-0.843,3.75,36.6,44.3,74.9,< 0,< 0,2.75,0.0756
N=C(N)NCCCCC(=O)Nc1cc(C(F)(F)F)cc(NC(=O)c2cc(C(=O)Nc3cc(C(F)(F)F)cc(NC(=O)CCCCNC(=N)N)c3O[C@@H]3CCNC3)ncn2)c1O[C@@H]1CCNC1,120,43,15,< 0,< 0,76.8,114,9.98,39.3,19.3,78.2
O=C(O)COc1cccc2c1CC[C@](O)(COC(=O)N(c1ccccc1)c1ccccc1)C2,92.5,105,-9.51,23.2,25.8,11.3,-4.41,< 0,< 0,1.62,< 0
CC(C)(C)c1ccc(C(Cn2cccc(C(F)(F)F)c2=O)NC2Cc3ccccc3C2)cc1 (stereo not given),106,94.3,-1.5,10,21.3,32.7,69.1,< 0,< 0,< 0,3.42

SMILES,% viability of CHO cells (CHO; 2 µM) [%],% viability of CHO cells (CHO; 20 µM) [%],% inhibition of HepG2 viability (HepG2-A16-CD81) [%],% inhibition of gametocyte viability ([1]; 1 µM) [%],% inhibition of gametocyte viability ([1]; 5 µM) [%],% inhibition of asexual blood stage proliferation ([2]; 2 µM) [%],% inhibition of asexual blood stage proliferation ([2]; 20 µM) [%],% inhibition of gametocyte viability ([3]; 1 µM) [%],% inhibition of gametocyte viability ([3]; 5 µM) [%],% inhibition of gametocyte viability ([4]; 1 µM) [%],% inhibition of gametocyte viability ([4]; 5 µM) [%]
CC(C)Oc1ccc(-n2cnc3cc(/C=C\c4ccc(C(C)(C)O)cc4)ccc32)cc1,113,115,5.08,30.8,32.2,25.6,54.7,< 0,< 0,< 0,< 0
NC(=S)N/N=C/c1ncccc1N,111,48.6,-22.6,80.3,91.2,73.5,78.5,< 0,15.5,1.59,5.86
Cc1cc(CCCOc2c(C)cc(-c3noc(C(F)(F)F)n3)cc2C)on1,103,125,7.06,6.7,35.6,44.6,65.2,4.65,5.28,10.6,< 0
Cc1ccc(NC(=O)c2cc(Cl)ccc2O)cc1,101,-0.714,29.4,< 0,< 0,57.7,98.8,< 0,< 0,5.12,4.7
O=C(N[C@H](CCS)C(=O)N[C@H](Cc1ccccc1)C(=O)O)c1cc2ccccc2[nH]1,78.3,74.3,-0.7,< 0,< 0,1.01,7.64,< 0,< 0,< 0,12
COC1CC2CCC(C)C(O)(O2)C(=O)C(=O)N2CCCCC2C(=O)OC(C(C)CC2CCC(OCCO)C(OC)C2)CC(=O)C(C)/C=C(\C)C(O)C(OC)C(=O)C(C)CC(C)/C=C/C=C/C=C/1C (stereo not given),92.8,106,1.51,< 0,4.18,26.6,90.3,2.16,37.2,15,4.08
O=C(NCc1ccc2c3c(cccc13)C(=O)N2)c1cccs1,135,156,1.86,< 0,< 0,6.3,16,< 0,< 0,< 0,16.9
O=C(O)c1ccc(-c2ccc(O[C@H]3O[C@H](CO)[C@@H](O)[C@H](O)[C@@H]3O)cc2)cc1,94,102,-2.59,< 0,3.77,0.633,16.6,< 0,< 0,< 0,12.4
CN(C/C=C/C#CC(C)(C)C)Cc1cccc2ccccc12,101,117,-4.35,< 0,< 0,-1.71,61.2,< 0,< 0,< 0,< 0
Clc1ccc(Cn2c(CN3CCCC3)nc3ccccc32)cc1,97.8,91.5,2.06,23.6,61,11.9,69,10.2,57.1,1.55,< 0
C=CCc1cc(Cc2cnc(N)nc2N)cc(OC)c1O,89.2,105,7.8,12.8,29.7,29.1,76.8,< 0,< 0,< 0,< 0
O=C(CCCC(F)(F)F)N1CCC(c2nc(-c3nccs3)no2)CC1,113,105,8.03,-0.494,2.08,7.54,19.8,0.351,< 0,< 0,8.02
O=C(O)c1ccc(-n2nc(-c3ccccc3O)nc2-c2ccccc2O)cc1,85.7,106,3.21,8.04,< 0,-5.88,-5.43,< 0,< 0,< 0,< 0
COc1cc(C2C3=C(CC(C)(C)CC3=O)Nc3ccccc3N2C(C)=O)ccc1OCc1ccccc1 (stereo not given),174,58,3.3,< 0,13.3,-1.82,14.6,3.07,< 0,< 0,< 0
CN(C)CCCNC(=O)c1ccc(-c2cc(O)c3ncccc3c2)cc1,115,110,-5.75,70.8,81.4,68.6,82.4,71,81.1,5.12,23.3
CCn1cc(C(=O)O)c(=O)c2cc(F)c(N3CCNC(C)C3)c(F)c21 (stereo not given),104,102,0.454,34.9,43.8,36.8,28.9,< 0,< 0,< 0,< 0
COc1nc2ccc(Br)cc2cc1[C@@H](c1ccccc1)[C@@](O)(CCN(C)C)c1cccc2ccccc12,107,140,-0.302,< 0,< 0,82.9,101,< 0,49.3,14.4,19.2
OC(Cn1cncn1)(Cn1cncn1)c1ccc(F)cc1F,76.1,-3.55,-1.31,< 0,< 0,-1.25,-5.32,< 0,< 0,< 0,< 0
N[C@H]1CCC[C@H]1C(=O)O,109,145,-8.85,35.6,26.5,31.3,18.9,< 0,< 0,< 0,< 0
CC(C)N(c1cc(-c2ccccc2)sc1C(=O)O)C(=O)[C@H]1CC[C@H](C)CC1,91.8,103,-2.07,18.3,14.3,28.8,44.9,4.36,< 0,4.34,< 0
